# Reference: the OligoGym collection
# Biological target: ALAD
# Assay: pooled miR-30 sensor sort-seq; sequence = guide strand
# Conditions: shRNA
row,Sequence,sensor-assay potency score (higher = more potent)
1,TAGGTGATGATGATGTCAGCAC,0.277
2,TGATAGGCTGTATGTCATCAGG,-1.65
3,TGGATTGCCTCAATAGCTGGGG,-0.361
4,ATGTCATCAGGAACATCCGTGA,-0.798
5,TTGACTTAGCTGCATCCCGGAA,-1.25
6,ATGATGTCAGCACCTGCTCTGC,-1.4
7,TAGGCTGTATGTCATCAGGAAC,-1.11
8,ATGTCAGCACCTGCTCTGCGGA,-1.76
9,ACATCCGTGACAAAGATGGGGT,0.0537
10,TTTAAAGTTCTAGTTCTTGGGC,-0.0518
11,TTTGGTTTTCACTTGTCTGAGG,-0.0275
12,TATGTCATCAGGAACATCCGTG,0.268
13,AAATTTGGCACTGTAGCTCATC,-0.696

# Biological target: ALDH1A1
# Assay: as above
# Conditions: shRNA
row,Sequence,sensor-assay potency score (higher = more potent)
1,TTAAAATCTACTATATTAGTGA,0.534
2,TGTCTTTGGTAAACACTCCTGC,0.136
3,AATACTAATATGATTTAGCTTA,-0.152
4,TTAGAGAACACTGTGGGCTGGA,0.618
5,TATATTAGTGACTGTAAGGAGA,-0.658
6,TGTAACATTAGAGAACACTGTG,0.545
7,TTGGTAAACACTCCTGCTGATA,-1.11
8,TAACATTAGAGAACACTGTGGG,0.962
9,TGCCTTGTCAACATCCTCCTTA,0.465
10,TAGAAAGTATTGTTTGCTCTTT,-0.662
11,TATTGTTCCTTGTCAATCTGAG,0.207
12,TTGAATCTTCAAATCGGTGAGT,0.0111
13,ATATTGTTCCTTGTCAATCTGA,0.00946
14,TAGCGCAATGTTTTGATGCAGC,-0.601
15,TGATTTGCTGCACTGGTCCAAA,-0.586
16,TTAGCTATTGAAGAGCTTCTCT,0.445
17,TTAAAGACAGGAAATTTCTTGC,-0.236
18,TACTTTGTCTATATCCATGTGA,0.349
19,TTATCTCCTTCTTCTACCTGGC,-0.0648
20,AAATTCAACAGCATTGTCCAAG,-0.656
21,TAATTCTTTCAGAAGAAGCTAC,-0.0936
22,TTCATTGACTCCATTGTCGCCA,0.315
23,TAGCAATTCACCCACACTGTTC,-1.07

# Biological target: ALDH1A3
# Assay: as above
# Conditions: shRNA
row,Sequence,sensor-assay potency score (higher = more potent)
1,TTGAAGGGTTACATGTAGCAAA,-0.786
2,TCTTTTTATCACTTCTTCGATA,-0.674
3,TTTGTGAACACGGCTGCTGTGA,-0.151
4,TTTTTTGTGAACACGGCTGCTG,0.356
